Assay [1] in a line: inhibitors of TNFa-induced NFkB p65 translocation, primary screen, imaging, HUVEC, MLSMR starter and 10KST1 sets (AID 438;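 active = inhibition above 20% together with a positive visual image hit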;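 note: compound added about 3h40 before a 20 min TNFalpha stimulation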;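 for inhibition: signal is the nuclear over cytoplasmic p65 intensity ratio per well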). As to conditions: HUVEC TNFa-induced p65 nuclear translocation; cell count: measured here: nuclei count (cytotoxicity indicator), at 2.08 µM; inhibition: at 2 µM, stronger effect = higher value, 0% TNFa-plus-vehicle, 100% no-TNFa wells.
A short description of assay [2]: reduction of polyQ htt aggregates in cells – imaging, exon1htt(103Q)mCFP cells, high-content imaging, primary screen (AID 483;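 active = visual image review flags a hit and inhibition of aggregation exceeds 20%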;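 note: compound exposure lasted 3 days before fixation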;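 for nuclei count: percent of the per-plate median nuclei count of sample wells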). As to conditions: exon1htt(103Q)mCFP cell line, aggregate imaging, at 2 µM; inhibition of aggregation: stronger effect = higher value; nuclei count: measured here: cell count, toxicity.
Assay [3] is described as follows: endothelial E-selectin expression blockers – imaging, HUVEC, immunofluorescence, MLSMR starter and 10KST1 sets, primary screen (AID 487;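 active = visually confirmed hit in the image check and inhibition above 20%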;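 for inhibition: signal is fraction of cell area covered by stained E-selectin grains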;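 for nuclei count: 100% = median nuclei count of all wells on the same plate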). As to conditions: HUVEC TNFalpha-induced E-selectin immunofluorescence imaging, at 2 µM; inhibition: stronger effect = higher value; nuclei count: measured here: cell number, toxicity.
Assay [4] can be described thus: Primary imaging screen for DUSP6 inhibitors that restore phospho-Erk in transfected HeLa cells, chemical complementation (AID 609;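 active = compounds giving at least 50% inhibition in the cell-based MKP-3 phosphatase rescue imaging test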;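 for inhibition: phospho-Erk level distribution per well compared with pooled transfected vehicle control wells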). As to conditions: HeLa MKP-3 transfected, phospho-Erk imaging KS statistic, at 10 µM, cells stimulated with TPA for 15 min.
In assay [5] the target is Dual specificity protein phosphatase 6 (Homo sapiens) (UniProt Q16828). The description is as above. As to conditions: HeLa MKP-3 transfected, phospho-Erk imaging KS statistic; at 10 µM; stronger effect = higher value; cells stimulated with TPA for 15 min.
Chain of Dual specificity protein phosphatase 6 (Homo sapiens) (Q16828 whole entry, looked up): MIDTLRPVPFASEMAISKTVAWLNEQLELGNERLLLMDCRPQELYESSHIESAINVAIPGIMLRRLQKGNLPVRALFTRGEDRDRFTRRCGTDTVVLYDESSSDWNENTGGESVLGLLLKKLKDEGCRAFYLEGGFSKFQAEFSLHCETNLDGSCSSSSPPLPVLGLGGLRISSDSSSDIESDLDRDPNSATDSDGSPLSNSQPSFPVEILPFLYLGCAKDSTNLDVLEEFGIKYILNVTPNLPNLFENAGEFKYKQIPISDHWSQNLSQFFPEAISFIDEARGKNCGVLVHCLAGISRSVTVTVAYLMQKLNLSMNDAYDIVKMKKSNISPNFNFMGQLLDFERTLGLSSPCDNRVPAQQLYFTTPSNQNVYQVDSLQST
Assay [6] has as its target Voltage-gated potassium channel subunit beta-2 (Rattus norvegicus) (UniProt P62483). Briefly: inhibitors of rat Kvbeta2 reductase activity – biochemical, NADPH fluorescence, primary screen (AID 622;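 active = fluorescence slope higher than the sample average by over 3 SD, cut at about -0.22 in these data, passing the limit was not always enough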;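 note: slope of raw intensity against log time taken from 70 to 1610 s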). As to conditions: recombinant KvBeta, 4-cyanobenzaldehyde reduction, at 10 µM, stronger effect = higher value.
Assay [7] has the same target. The experiment in a line: enhancers of rat Kvbeta2 NADPH turnover – biochemical, NADPH fluorescence, primary screen (AID 623;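 active = NADPH fluorescence slope more negative than the mean of all samples by about 3 SD, 99.7% confidence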;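 note: fluorescence intensity change per second fitted from 20 to 320 s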). As to conditions: Recombinant KvBeta, NADPH fluorescence decrease slope, 10 min; at 10 µM; stronger effect = lower value.
Assay [8] has as its target Alpha-2C adrenergic receptor (Homo sapiens) (UniProt P18825). Briefly: compounds altering alpha2C-coupled GIRK flux – cell-based, HEK293 alpha2C/GIRK1/2, thallium flux, primary screen (AID 624;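 active = fluorescence slope after compound addition differing from the mean of all screened samples at 99.7% confidence, in either direction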;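 note: slope of fluorescence ratio to pre-addition baseline per second over 15 to 24 s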). As to conditions: thallium flux BTC fluorescence, at 10 µM, actives lie on both sides.
Assay [9] can be described thus: inhibitors of larval lipid processing in zebrafish, primary screen, whole organism, PED6 fluorescence, gall bladder and intestine (AID 686;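 active = a full or partial loss of lipid-probe fluorescence in the fish gall bladder, intestine or both, judged by eye; inactive = no fluorescence loss, or compound toxic to the fish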;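 note: larvae 5 to 7 days old with five fish per well; signal comes from phospholipase A2 cleavage of quenched PED6 carried via bile; overnight exposure to compound and PED6 before scoring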). As to conditions: Zebrafish larvae PED6 lipid processing, fluorescence scoring; screened at 20 µM (by protocol).
The nature of assay [10]: loss of swimming-algae plug formation – whole organism, Chlamydomonas reinhardtii, WT vs cilia-less mutant, absorbance, 96-well, primary screen (AID 463189).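 Note: 0% = wild type cc124 cells in DMSO and 100% = ciliumless bld1 mutant cells.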 As to conditions: Chlamydomonas reinhardtii gravitaxis, OD600 absorbance, 2 days; at 10 µM; stronger effect = higher value.
Assay [11] is described as follows: blockers of RIG-like receptor reporter activation – cell-based, Sendai virus stimulus, luciferase, 10K MLSCN set, TLR/RLR signaling modifier project, primary screen (AID 602276;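 active = inhibition at or above 50% at 10 µM; inactive = inhibition below 50%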;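 note: firefly luciferase from ISG56 promoter only with Renilla not read in this screen; 0% = Sendai virus plus DMSO and 100% = medium plus DMSO without virus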). As to conditions: HEK293 RL24 IRF3 luciferase reporter, at 10 µM, stronger effect = higher value.
Assay [12] can be described thus: TLR3 IRF3 reporter activation blockers – cell-based, poly I:C stimulus, luciferase, 10K MLSCN set, primary screen (AID 602277;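 active = inhibition of the reporter signal at or above 50%; inactive = inhibition below 50%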). As to conditions: HEK293-TLR3 RL24 IRF3 luciferase reporter, at 10 µM, stronger effect = higher value.
The target in assay [13] is Muscarinic acetylcholine receptor M4 (Homo sapiens) (UniProt P08173). The experiment in a line: M4-linked GIRK flux change, two-sided – cell-based, HEK293 M4/GIRK, thallium flux, BTC-AM, M4 allosteric agonist project, primary screen (AID 625;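 active = fluorescence slope after compound addition differing from the mean of all tested samples at 99.7% confidence, mostly higher but some lower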;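 note: thallium influx through GIRK channels coupled to M4 in HEK293 cells with BTC-AM dye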). As to conditions: at 10 µM, actives lie on both sides.
Chain of Muscarinic acetylcholine receptor M4 (Homo sapiens) (P08173 whole entry, looked up): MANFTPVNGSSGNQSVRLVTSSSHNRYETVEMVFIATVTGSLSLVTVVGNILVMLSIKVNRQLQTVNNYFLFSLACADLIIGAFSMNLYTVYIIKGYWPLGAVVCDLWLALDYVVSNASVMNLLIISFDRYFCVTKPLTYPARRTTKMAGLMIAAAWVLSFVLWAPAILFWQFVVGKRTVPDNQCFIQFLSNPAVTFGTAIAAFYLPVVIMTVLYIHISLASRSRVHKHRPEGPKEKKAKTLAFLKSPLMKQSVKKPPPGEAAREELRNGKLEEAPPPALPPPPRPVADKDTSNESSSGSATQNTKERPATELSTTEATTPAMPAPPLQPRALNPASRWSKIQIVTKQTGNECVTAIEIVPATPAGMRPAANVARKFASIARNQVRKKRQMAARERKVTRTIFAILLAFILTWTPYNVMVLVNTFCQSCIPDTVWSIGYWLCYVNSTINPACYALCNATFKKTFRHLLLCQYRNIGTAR
Where [14] appears, read: measured here: cell density z-score.
[15] abbreviates: measured here: nuclear c-Myc green intensity z-score.
Where [16] appears, read: measured here: nuclear pErk red intensity z-score, stronger effect = higher value.

Where “and” joins values, the source holds several entries; their conditions need not be identical. Equal values may be shown once. The source holds several records for some structures; these can differ, active in one and inactive in another. Calls of active or inactive are those of the source.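 Rule for the calls, unless noted: active = inhibition at or above 50% relative to wild type and mutant plate controls; inactive = inhibition below 50%.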

Chain of Alpha-2C adrenergic receptor (Homo sapiens) (P18825 whole entry, looked up): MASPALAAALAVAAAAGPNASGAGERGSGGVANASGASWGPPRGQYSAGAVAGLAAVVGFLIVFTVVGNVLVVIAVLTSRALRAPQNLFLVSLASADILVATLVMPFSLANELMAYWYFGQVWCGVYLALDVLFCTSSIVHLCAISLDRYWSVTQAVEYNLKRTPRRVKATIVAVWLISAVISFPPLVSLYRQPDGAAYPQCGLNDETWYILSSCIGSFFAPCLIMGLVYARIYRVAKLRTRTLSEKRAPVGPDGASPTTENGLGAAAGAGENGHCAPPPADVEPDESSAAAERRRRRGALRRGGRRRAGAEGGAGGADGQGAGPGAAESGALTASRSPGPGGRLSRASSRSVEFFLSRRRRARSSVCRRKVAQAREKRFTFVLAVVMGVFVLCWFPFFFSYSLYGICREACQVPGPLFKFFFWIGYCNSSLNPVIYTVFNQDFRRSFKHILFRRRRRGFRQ
Chain of Voltage-gated potassium channel subunit beta-2 (Rattus norvegicus) (P62483 whole entry, looked up): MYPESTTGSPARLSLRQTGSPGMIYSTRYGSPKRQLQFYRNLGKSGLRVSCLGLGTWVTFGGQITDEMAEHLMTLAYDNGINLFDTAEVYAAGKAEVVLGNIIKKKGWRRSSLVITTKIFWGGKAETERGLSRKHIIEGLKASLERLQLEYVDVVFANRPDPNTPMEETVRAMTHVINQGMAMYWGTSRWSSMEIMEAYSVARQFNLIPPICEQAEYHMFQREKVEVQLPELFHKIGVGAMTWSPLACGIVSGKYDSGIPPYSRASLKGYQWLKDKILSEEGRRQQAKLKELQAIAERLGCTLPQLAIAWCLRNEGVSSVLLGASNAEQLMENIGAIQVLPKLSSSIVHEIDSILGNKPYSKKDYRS

As for `CCNC(=O)N(C(=O)NCC)n1c(C)nnc1C`, the cell count in assay [1] was 615. Further, the inhibition was -11.1% (inactive) in assay [1]; 28.7% (inactive) in assay [3]; 1.12% (inactive) in assay [5]; 11% (inactive) in assay [10]; 9.47% (inactive) in assay [11]; 14% (inactive) in [12]. In addition, the inhibition of aggregation in assay [2] was 16.9% (inactive). The nuclei count in assay [2] was 96.4%; in [3], 130%. In addition, the values for the z-score in [4] (setting [14]), in assay [4] (setting [15]) and in assay [4] (setting [16]) were -1.98, 1.53 and -0.158, respectively. Besides, the fluorescence slope in assay [6] is -0.413 (inactive). In addition, the NADPH fluorescence slope in [7] was -6e-05 (inactive). The slope in assay [8] is 0.00476 (inactive). Further, in [9], the outcome was inactive.
For `CS(=O)(=O)Nc1ccc([N+](=O)[O-])cc1Oc1ccccc1`, the cell count in [1] was 692. In addition, the inhibition was -0.7% (inactive) in [1]; -24.1% (inactive) in [3]; 11.3% (inactive) in assay [5]; 9.15% (inactive) and 12.1% (inactive) in [10]; 15% (inactive) in assay [11]; 15.8% (inactive) in assay [12]. For the same compound, the inhibition of aggregation in assay [2] was 0% (inactive). In addition, the nuclei count was 95.3% in assay [2] and 124% in assay [3]. For the same compound, the z-score in [4] (setting [14]) was -0.515; in assay [4] (setting [15]) it was 1.09; in assay [4] (setting [16]) it was -0.635. Also, the fluorescence slope in [6] was -0.557 (inactive); in [13], 0.00499 (inactive). Besides, the NADPH fluorescence slope in assay [7] was -3.9e-05 (inactive). The slope in [8] is 0.00467 (inactive). For the same compound, in assay [9], the outcome was “active; no signal in intestine only”.
Consider `CC1Cc2ccccc2N1NC(=O)c1ccc(Cl)c(S(N)(=O)=O)c1` (stereo unspecified), for which the cell count in assay [1] is 657. Moreover, the inhibition in assay [1] was -3.7% (inactive); in [3] it was -59.9% (inactive); in assay [5], 21.2% (inactive); in [10], 18.3% (inactive); in [11] it was -7.5% (inactive); in [12] it was -10.9% (inactive). The inhibition of aggregation in [2] is 4.2% (inactive). The figures for the nuclei count in assay [2] and in [3] were 112% and 121%, respectively. Also, the z-score in assay [4] (setting [14]) is 0.724; in [4] (setting [15]), -0.336; in assay [4] (setting [16]), -0.652. Also, the fluorescence slope in assay [6] is -0.544 (inactive). For the same compound, the NADPH fluorescence slope in [7] was -5e-05 (inactive). For the same compound, in assay [8], the slope is 0.0056 (inactive). Also, in assay [9], the call was inactive.
Turning to `CN(C1CCS(=O)(=O)C1)S(=O)(=O)c1cccc2nsnc12` (stereo unspecified), in [1], the cell count was 506. The inhibition in assay [1] was -15.3% (inactive); in assay [3], -64.1% (inactive); in [5] it was -16.8% (inactive); in [10] it was 19.4% (inactive); in [11] it was 15.8% (inactive); in assay [12], 14.5% (inactive). Besides, the inhibition of aggregation in [2] is -7.5% (inactive). Besides, the values for the nuclei count in assay [2] and in assay [3] were 117% and 135%, respectively. In addition, the z-score is 0.217 in [4] (setting [14]), 0.807 in assay [4] (setting [15]) and -0.289 in assay [4] (setting [16]). In addition, the fluorescence slope in [6] is -0.513 (inactive). For the same compound, the NADPH fluorescence slope in assay [7] is -6.5e-05 (inactive). Moreover, in assay [8], the slope is 0.00498 (inactive). Further, the result in [9] was inactive.
Take `Cc1ccc(Cl)c(Nc2ccccc2C(=O)O)c1Cl`: the cell count in [1] is 583. The inhibition in assay [1] is 1.3% (inactive); in assay [3] it was -70.5% (inactive); in [5], -8.38% (inactive); in assay [10], 20.2% (inactive) and 61% (active); in [11], 16.4% (inactive); in [12] it was 40.3% (inactive). The inhibition of aggregation in assay [2] was 12.3% (inactive). Also, the figures for the nuclei count in [2] and in assay [3] were 91.1% and 95.9%, respectively. Further, the results for the z-score in [4] (setting [14]), in assay [4] (setting [15]) and in [4] (setting [16]) were -0.43, -0.511 and -0.695, respectively. For the same compound, in assay [6], the fluorescence slope is -0.487 (inactive). In addition, in assay [7], the NADPH fluorescence slope is -4.2e-05 (inactive). In assay [8], the slope was 0.00556 (inactive). In [9], the call was inactive.
